Sampled rows, rich in hits. Any-hit rate of the full collection: about 1.3%.
KCNH2 3.1 inh = qHTS for Inhibitors of KCHN2 3.1: Mutant qHTS. Potassium voltage-gated channel subfamily H member 2, brain isoform KCNH2 3.1 (human). U2OS KCNH2 3.1, thallium flux FluxOr; stronger effect = lower value. activity change, % (tested at about 1.8 µM). 0.95% of 340,000 active;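 active means maximum activity change below -70%; inconclusive means maximum activity change from -70% to -50%; inactive means maximum activity change above -50%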;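 further: thallium influx rate constant from kinetic fluorescence after stimulation buffer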
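FluxOr-based Tl+ influx in U2OS cells transduced with KCNH2 3.1 virus; rate constants normalized to DMSO controls.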
TRPV1 agonist = HTS Assay for Compounds that Act as Agonists of the Vanilloid Receptor 1. TRPV1-expressing cells, Fluo-8 calcium influx, agonist mode. activation, % at 8.33 µM. 0.19% of 320,000 active. AID 540275, 2011; in the data active means activation above about 80%; inconclusive means between about 30% and that limit
Target sequence (Q8NER1 whole entry, looked up): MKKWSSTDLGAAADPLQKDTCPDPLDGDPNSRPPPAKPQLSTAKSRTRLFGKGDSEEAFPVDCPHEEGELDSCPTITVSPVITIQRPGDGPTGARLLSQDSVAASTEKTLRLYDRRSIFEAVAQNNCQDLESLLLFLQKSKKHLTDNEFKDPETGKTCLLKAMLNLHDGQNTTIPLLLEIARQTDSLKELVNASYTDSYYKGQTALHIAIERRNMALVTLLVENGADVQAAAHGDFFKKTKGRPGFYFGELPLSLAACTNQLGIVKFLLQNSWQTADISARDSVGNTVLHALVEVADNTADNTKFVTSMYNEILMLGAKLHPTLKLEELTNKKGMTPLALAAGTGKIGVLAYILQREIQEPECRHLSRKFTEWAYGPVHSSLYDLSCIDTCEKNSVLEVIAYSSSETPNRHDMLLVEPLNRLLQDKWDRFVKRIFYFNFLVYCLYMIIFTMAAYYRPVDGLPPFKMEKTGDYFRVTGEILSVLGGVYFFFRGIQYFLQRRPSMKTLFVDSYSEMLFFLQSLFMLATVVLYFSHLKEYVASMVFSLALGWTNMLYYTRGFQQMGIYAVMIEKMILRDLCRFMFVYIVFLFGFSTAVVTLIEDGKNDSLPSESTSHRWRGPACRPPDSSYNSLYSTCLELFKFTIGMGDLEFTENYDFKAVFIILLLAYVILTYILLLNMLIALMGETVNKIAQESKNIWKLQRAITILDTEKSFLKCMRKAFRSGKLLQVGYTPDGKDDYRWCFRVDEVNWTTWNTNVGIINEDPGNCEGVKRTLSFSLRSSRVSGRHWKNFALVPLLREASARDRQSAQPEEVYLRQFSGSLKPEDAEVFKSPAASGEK
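Fluo-8 calcium influx in TRPV1-expressing cells, kinetic read (ex 480/em 520 nm). Compound added and read 3 min for agonist activity, followed by capsaicin at EC20 final and 2 min further read for enhancement.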
TRPV1 PAM = HTS Assay for Compounds that Act as Potentiators of the Vanilloid Receptor 1 | 0.02% of 320,000 active | AID 540277, 2011 | TRPV1-expressing cells, Fluo-8 calcium influx, capsaicin EC20 potentiation | potentiation, % at 8.33 µM; in the data active means potentiation above about 80%; inconclusive means between about 30% and that limit
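TRPV1-expressing cells were cultured overnight at 35.5C and loaded with Fluo-8 calcium dye for 40 to 90 min at room temperature. After a 10 s baseline, compound was added and calcium influx was read kinetically for 3 min (ex 480/em 520 nm).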
MBNL1 CUG block = qHTS Assay for Inhibitors of MBNL1-poly(CUG) RNA binding. Muscleblind-like protein 1 (Homo sapiens), Q9NR56. TR-FRET MBNL1-His/biotin-(CUG)12 binding, 665/545 ratio. Potency, µM (series often up to 57.5 µM), most hits filed as inhibitors. 0.036% of 280,000 active; active means well fitted inhibition curve with a large enough effect in the signal ratio, with a control signal flat, not every such curve was filed as active; inconclusive means small, poorly fitted or top-dose-only effect, or effect the other way, or a change in a side signal; inactive means no such curve, though single readings can be large or run the other way; the % refers to the signal ratio
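Ratiometric TR-FRET (665 over 545 nm, excitation 340 nm) tracks disruption of MBNL1-His/biotin-(CUG)12 complex after 60 min at room temperature, with compounds at 92 nM to 58 uM final.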
KCNH2 WT inh = qHTS for Inhibitors of KCHN2 3.1: Wildtype qHTS | AID 720551, 2013 | Voltage-gated inwardly rectifying potassium channel KCNH2 (Homo sapiens), Q12809 | 0.37% of 340,000 active | activity change, % at 1.84 µM | U2OS, BacMam KCNH2, thallium flux FluxOr; stronger effect = lower value;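 active means maximum activity change below -70%; inconclusive means maximum activity change between -70% and -50%; inactive means maximum activity change above -50%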
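U2OS cells transduced with wild-type KCNH2 virus are loaded with FluxOr dye for 45 min, and thallium flux is measured in kinetic reads before and after stimulation buffer. Rate constants are normalized to DMSO controls.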
Of the large screens only hits and unclear results are named; the others gave an inactive call.

CS(=O)(=O)N1CCC(C(=O)Nc2ccc(Br)cc2F)CC1	KCNH2 3.1 inh -92
Cc1ccc(Nc2nnc(SCC(=O)NCC3CCCO3)s2)cc1 (configuration not stated)	none (no result: TRPV1 agonist, TRPV1 PAM, MBNL1 CUG block)
CCn1cc(C(=O)NNC(=O)c2ccc(Cl)cc2)c(=O)c2ccc(C)nc21	none (no result: KCNH2 3.1 inh, KCNH2 WT inh)
CC(C)(CN=C1NS(=O)(=O)c2ccccc21)CNC(=O)c1ccccc1	KCNH2 WT inh -94
CC(C)c1ccc(NC(=O)c2cc(Br)ccc2Br)cc1	none
Cc1ccc(C)c(OCCC(=O)N2CCN(S(=O)(=O)c3ccc([N+](=O)[O-])cc3)CC2)c1	KCNH2 3.1 inh -139, TRPV1 agonist inconclusive (no result: MBNL1 CUG block)
O=C(OCc1ccc([N+](=O)[O-])cc1)c1cc([N+](=O)[O-])ccc1N1CCOCC1	KCNH2 3.1 inh -89, KCNH2 WT inh -106 (no result: MBNL1 CUG block)
O=C(Cn1c(NCCCO)nc2ccccc21)c1ccc([N+](=O)[O-])cc1	KCNH2 3.1 inh -73, MBNL1 CUG block inconclusive
CCOc1cc(C)ccc1OCc1nnc(SCC(=O)c2cccc([N+](=O)[O-])c2)n1C	MBNL1 CUG block inconclusive
Cc1cc(C)n2c(SCC(=O)N(C)C3CCCCC3)nnc2n1	none (no result: KCNH2 WT inh)
COc1ccc(OC(C)C(=O)Nc2ccc(F)cc2F)cc1 (configuration not stated)	KCNH2 3.1 inh -190, KCNH2 WT inh -136
O=C(O)CCCC(=O)NNC(=O)c1cccc(Br)c1	KCNH2 3.1 inh -98
Cc1nn(CC(=O)NCCCN2CCC(Cc3ccccc3)CC2)c(=O)c2cc(-c3ccccc3)nn12	KCNH2 3.1 inh -103, KCNH2 WT inh -87
COC(=O)C1=C(C)N(Cc2ccccc2)C(=NCc2ccco2)N[C@H]1c1ccc(Br)cc1	none (no result: KCNH2 3.1 inh, TRPV1 agonist, TRPV1 PAM, KCNH2 WT inh)
Cc1cc(C)cc(C(=O)N(CCc2ccccc2)C2CC3CCC(C2)N3C)c1 (configuration not stated)	KCNH2 3.1 inh -88
COc1ccc(N2CCN(CCNC(=O)Nc3ccc(Cl)cc3)CC2)cc1	KCNH2 3.1 inh -70
N=c1n(CC(=O)c2ccc(Br)cc2)c2ccccc2n1Cc1ccccc1	KCNH2 3.1 inh -84 (no result: MBNL1 CUG block)
COc1cc(SC)ccc1C(=O)Nc1ccc(C)cc1	none
Cc1cc(C)nc(NC(=O)/C=C/c2cccs2)c1	MBNL1 CUG block inconclusive
CSc1ccc2c(c1)C(N1CCN(C)CC1)Cc1ccc(F)cc1S2 (configuration not stated)	KCNH2 3.1 inh -94, KCNH2 WT inh inconclusive (no result: TRPV1 agonist, TRPV1 PAM, MBNL1 CUG block)
O=C1CCCN1CCCNc1ncnc2c1[nH]c1ccc(Cl)cc12	none
CCn1cc(C(=O)NCCCN(C)c2ccccc2)c(=O)c2cc(S(=O)(=O)N(C)C)ccc21	TRPV1 agonist inconclusive
O=C(NCc1ccco1)C1CCN(c2nc3ccccc3n2Cc2ccc(F)cc2)CC1	KCNH2 3.1 inh -104, TRPV1 agonist inconclusive, KCNH2 WT inh -152
C/C(N)=C(/C#N)C(=O)CSc1nc2ccccc2c(=O)n1-c1ccc(C)c(Cl)c1	MBNL1 CUG block inconclusive
CC(=O)NN=C1CCC(c2ccccc2)CC1 (configuration not stated)	KCNH2 WT inh -88
CO/N=C/c1ccc(N2CCN(C(=O)c3cccc(C(F)(F)F)c3)CC2)c([N+](=O)[O-])c1	MBNL1 CUG block inconclusive, KCNH2 WT inh -243.5
Cc1ccn2c(=O)nc(SCC(=O)N3CCCC3)nc2c1	none (no result: MBNL1 CUG block)
Cc1cn(C2CCCO2)c(=O)nc1N (configuration not stated)	none (no result: TRPV1 agonist, TRPV1 PAM, MBNL1 CUG block)
O=C(NCCSCc1c(F)cccc1Cl)Nc1ccccc1	TRPV1 agonist 82.8
Cc1ccc(/C=C/C(=O)N2CCc3ccccc3C2)cc1	TRPV1 agonist 80
COC(=O)c1sccc1NC(=O)c1ccc(OC)cc1OC	KCNH2 3.1 inh -176.1, KCNH2 WT inh -246.1 (no result: MBNL1 CUG block)
Cc1cc(C)c(-c2csc(NC(=O)/C=C/c3cccs3)n2)c(C)c1	KCNH2 3.1 inh -77.5
O=C(CSc1nc2ccccc2c(=O)n1Cc1ccco1)N1CCN(c2ccccc2)CC1	KCNH2 3.1 inh -107, TRPV1 agonist inconclusive, KCNH2 WT inh -104
O=C(CCN1CCN(C/C=C/c2ccccc2)CC1)Nc1ccc(Cl)cc1	KCNH2 3.1 inh -99
OC(CNCc1ccccn1)c1ccccc1 (configuration not stated)	none
OC(COc1ccc(F)cc1)CN1CCN(CC(O)COc2ccc(F)cc2)CC1 (configuration not stated)	KCNH2 3.1 inh -74
O=C(Nc1nc(-c2ccccc2)cs1)c1ccc(N2CCOCC2)c([N+](=O)[O-])c1	none
Cc1ccc(CNS(=O)(=O)c2ccc(-c3cnc(C4CC4)o3)cc2)cc1	KCNH2 3.1 inh -89
O=C(O)CCCCCNC(=O)c1cccc(Br)c1	none
O=C(c1ccc2c(c1)OCO2)C1CCCN(Cc2cc(F)ccc2-n2cccn2)C1 (configuration not stated)	KCNH2 3.1 inh -72.0
CC/C(=N\NC(=O)CNC(=O)/C=C/c1ccc(OC)cc1)c1ccccc1	KCNH2 WT inh -136
Cc1ccc(S(=O)(=O)N(C)c2ccc3ccccc3c2)cc1	KCNH2 3.1 inh -147.9
CCc1ccc(C(C)NC(=S)NCc2ccc(F)cc2)cc1 (configuration not stated)	TRPV1 agonist inconclusive
COc1ccc(OC)c(N(CC(=O)NCC2CCCO2)S(=O)(=O)c2ccccc2)c1 (configuration not stated)	none
Cc1ccc(-c2csc(NC(=O)c3cc([N+](=O)[O-])ccc3N3CCOCC3)n2)cc1	KCNH2 WT inh -108
CC1CCN(CCNC(=S)Nc2ccc(Cl)cc2)CC1	none
COc1ccc(C(=O)Nc2ccc(N3CCCC3)cc2)cc1	TRPV1 agonist inconclusive, MBNL1 CUG block inconclusive
COc1ccc(N2CCN(CCCNC(=O)c3ccc(CS(=O)(=O)c4ccc(Cl)cc4)o3)CC2)cc1	KCNH2 3.1 inh -99
CCc1ccc(NC(=O)c2cc(C(C)C)on2)cc1	TRPV1 agonist 82

Screening data deposited in PubChem BioAssay by National Center for Advancing Translational Sciences (NCATS).
